# Source: PubChem BioAssay (EPA / NIEHS)
# Calls of active or inactive are those of the source. The calls were made as follows: active = hit-call score of the fitted dose curve at least 0.9, where 1 is the maximum; inactive = score below 0.9.
# Assay: ATG_GATA_CIS: Attagene CIS-FACTORIAL HepG2 Assay for human GATA Binding Protein (AID 2282944)
# Conditions: HepG2 GATA cis-element reporter, Attagene multiplex mRNA; actives raise or lower the signal
# Outline: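 Endogenous transcription factor activity was captured through cis-promoter-driven reporters in transfected HepG2 cells. After 24 h exposure, reporter transcripts were quantified by RT-PCR with fluorescent capillary electrophoresis, and responses fitted both directions against DMSO.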
row,SMILES,outcome
1,CC(=O)NC1(c2cccc(F)c2)CCN(CC[C@@]2(c3ccc(Cl)c(Cl)c3)CN(c3ccccc3)C(=O)CO2)CC1,inactive
2,Oc1cccc(O)c1,inactive
3,C#C[C@]1(O)CC[C@H]2[C@@H]3CCC4=CC(=O)CC[C@@H]4[C@H]3CC[C@@]21C,inactive
4,CC(O)CO (stereo not given),inactive
5,CCCCCCCCCCCCN1CCCC1=O,inactive
6,O=C(/C=C/c1ccc(O)cc1)CC(=O)/C=C/c1ccc(O)cc1,inactive
7,COc1cc(CCC(=O)CC(=O)CCc2ccc(O)c(OC)c2)ccc1O,inactive
8,O=c1c(-c2ccc(O)cc2)coc2cc(O)ccc12,inactive
9,CCCCCCCCCCCCc1ccccc1S(=O)(=O)O,inactive
10,CCc1nn(C2CCCCC2)c2cc(C3(C#N)CCC(C(=O)O)CC3)ccc12 (stereo not given),inactive
11,C=C(C)C(=O)OCCC(F)(F)C(F)(F)C(F)(F)C(F)(F)C(F)(F)C(F)(F)F,inactive
12,CCCCOCCO,inactive
13,CCCOc1sc(C(=O)N2CCC(c3cc(CN)ccc3F)CC2)c(C)c1Br,inactive
14,Cc1cc(CCN2CCN(c3nsc4ccccc34)CC2)cc2c1NC(=O)CC2(C)C,inactive
15,CCCCCCCCCCCCCCCS(=O)(=O)Oc1ccccc1,inactive
